{
  "source": "PubChem BioAssay AID2253",
  "about": "(Southern Research Specialized Biocontainment Screening …, 2010)",
  "note": "About 1,300 (59%) of roughly 2,200 compounds were called active. The rule behind the calls is not given here. The set was probably picked from earlier hits. The list is a sample of the results. Measured potencies and affinities stand elsewhere.",
  "data": [
    {"assay": "THP-1 cell cytotoxicity, dose response, cytotoxicity control for Salmonella PhoP regulon inhibitors, S. typhimurium screen hits (AID 2253)", "conditions": "THP-1 viability, CellTiter-Glo luminescence, 72 h; series mostly up to 50 µM; viability: at the top concentration", "values": [
      {"smiles": "Cn1cccc1C(=O)OCc1csc(-c2ccccc2)n1", "viability": "92.6% (inactive)"},
      {"smiles": "N#CC1(C#N)COC23CCCCC2C1(C#N)C(=N)O3", "note": "(stereo not drawn)", "viability": "109% (inactive)"},
      {"smiles": "Cc1nc(C(=O)Nc2ccc(Cl)cc2)nn1-c1ccc([N+](=O)[O-])cc1", "viability": "80.2% (inactive)"},
      {"smiles": "O=C(NC(CO)Cc1ccc([N+](=O)[O-])cc1)C(Cl)Cl", "note": "(stereo not drawn)", "viability": "82.4% (inactive)"},
      {"smiles": "CCOC(=O)C1(S(=O)(=O)c2ccccc2)CCN(Cc2ccc(Cl)cc2)CC1", "viability": "101% [at 25 µM] (inactive)"},
      {"smiles": "Cc1ccc(NC(=O)C2CC(=O)NC(N3CCCCC3)=N2)cc1Cl", "note": "(stereo not drawn)", "viability": "97.1% (inactive)"},
      {"smiles": "CCN(CC)C(=O)CP(=O)(c1ccccc1)c1ccccc1", "viability": "89.9% (inactive)"},
      {"smiles": "CCn1c2ccccc2c2cc(NC(=O)C(C)Oc3ccccc3)ccc21", "note": "(stereo not drawn)", "viability": "85.2% (inactive)"},
      {"smiles": "O=C(CCNS(=O)(=O)c1cccc2nsnc12)NCc1cccs1", "viability": "96.8% (inactive)"},
      {"smiles": "O=C(OCC1COc2ccccc2O1)c1ccccc1F", "note": "(stereo not drawn)", "viability": "105% (inactive)"},
      {"smiles": "CCC1C2CN(C(C)=O)CC=C2C(C#N)=C(N)C1(C#N)C#N", "note": "(stereo not drawn)", "viability": "107% (inactive)"},
      {"smiles": "O=C(CCCN1C(=O)CCC1=O)Nc1ccc2c(c1)OCCO2", "viability": "87.8% (inactive)"},
      {"smiles": "CCCNC(=O)CSc1nnc(C)s1", "viability": "103% (inactive)"},
      {"smiles": "CC(=O)Nc1cccc(OC(=O)c2ccoc2C)c1", "viability": "104% (inactive)"},
      {"smiles": "CO/N=C(/C(=O)N[C@@H]1C(=O)N2C(C(=O)O)=CCS[C@H]12)c1cnc(N)s1", "viability": "111% (inactive)"},
      {"smiles": "COc1ccc(-c2ccccc2)cc1NCc1ccccc1C", "viability": "83.1% (inactive)"},
      {"smiles": "CCOC(=O)Cc1ccc2sc(-c3ccccc3)nc2c1", "viability": "82.3% (inactive)"},
      {"smiles": "COC(=O)Cc1c(C)nc2nc(NCc3ccc(Cl)cc3)[nH]n2c1=O", "viability": "92% (inactive)"},
      {"smiles": "CC(C)NC(=O)CSc1nc(N)c(NC(=O)c2ccccc2F)c(=O)[nH]1", "viability": "101% (inactive)"},
      {"smiles": "CN1c2ccccc2C(O)=C(C(=O)Nc2ccccc2)S1(=O)=O", "viability": "81.3% (inactive)"},
      {"smiles": "O=C(O)CCCCCN1C(=O)c2ccc(C(=O)O)cc2C1=O", "viability": "92.1% (inactive)"},
      {"smiles": "CC(=O)N1N=C(c2ccco2)CC1c1ccc(Br)cc1", "note": "(stereo not drawn)", "viability": "95.1% (inactive)"},
      {"smiles": "CCOC(=O)CN(C)Cc1c[nH]c2ccccc12", "viability": "95.1% (inactive)"},
      {"smiles": "O=C(c1ccccc1S(=O)(=O)NCc1ccccc1)N1CCCC1", "viability": "83.8% (inactive)"},
      {"smiles": "CN(C)CCOC(=O)Cc1ccc(Cl)cc1", "viability": "106% (inactive)"},
      {"smiles": "O=C(c1cccnc1Nc1ccc2c(c1)CCC2)N1CCOCC1", "viability": "87.5% (inactive)"},
      {"smiles": "O=C(NCc1ccco1)c1ccc(Br)s1", "viability": "99.7% (inactive)"},
      {"smiles": "Cn1c(=O)n(CC(=O)Nc2ccccc2)c2ccccc21", "viability": "98.8% (inactive)"},
      {"smiles": "O=C(/C=C/c1ccccc1)N/C(=C/c1ccccc1)C(=O)N1CCOCC1", "viability": "91.7% (inactive)"},
      {"smiles": "CN(C)c1ccnc(-n2cccc2/C=N/OCc2ccccc2)c1C#N", "viability": "84.2% (inactive)"},
      {"smiles": "COC(=O)c1sc2nc(CSc3nc4ccc(C)cc4[nH]3)[nH]c(=O)c2c1C", "viability": "90.8% (inactive)"},
      {"smiles": "CCc1cccc2c(C#N)cn(CC(=O)NCCOC)c12", "viability": "98.8% (inactive)"},
      {"smiles": "CN1CCN(c2c(F)cc3c(=O)c(C(=O)O)cn4c3c2SCC4)CC1", "outcome": "inactive"},
      {"smiles": "S=c1nc(-c2ccccc2)oc2c1CCCC2", "viability": "93.2% (inactive)"},
      {"smiles": "CCC(CC)C(=O)NCCc1ccc(OC)cc1", "viability": "84.2% (inactive)"},
      {"smiles": "COc1ccc(-c2ccc(C#N)c(SCC(=O)NCCc3ccccc3)n2)cc1OC", "viability": "85.9% (inactive)"},
      {"smiles": "CCOC(=O)c1ccc2c(c1)C(=O)N(C1CCCCC1)C2=O", "viability": "101% (inactive)"},
      {"smiles": "N#CC1=C(S)N(c2ccccc2)C(c2ccc(-c3ccccc3Cl)o2)NC1=O", "note": "(stereo not drawn)", "viability": "92.5% (inactive)"},
      {"smiles": "O=c1c2ccccc2nnn1Cc1ccccn1", "viability": "88.6% (inactive)"},
      {"smiles": "CCOC(=O)N1CCN(C(=O)c2cn(CC(C)C)c(=O)c3c2c2ccccc2n3C)CC1", "viability": "92% (inactive)"},
      {"smiles": "N#CCOC(=O)c1sccc1-n1cccc1", "viability": "98% (inactive)"},
      {"smiles": "Cc1cc(C)c(C#N)c(SCc2cn3ccccc3n2)n1", "viability": "86.7% [at 25 µM] (inactive)"},
      {"smiles": "CCN(CC)c1nc2n(c(=O)n1)CCO2", "viability": "87% (inactive)"},
      {"smiles": "COC(=O)Cc1c(O)ccn(Cc2ccc(F)cc2)c1=O", "viability": "93.3% (inactive)"},
      {"smiles": "CC1CCN(C(c2cc3cc4c(cc3[nH]c2=O)OCO4)c2nnnn2CC2CCCO2)CC1", "note": "(stereo not drawn)", "viability": "90% (inactive)"},
      {"smiles": "CCOC(=O)C1CCCN(C(=O)Cc2ccc(Cl)cc2)C1", "note": "(stereo not drawn)", "viability": "93.5% (inactive)"},
      {"smiles": "COCC(=O)N=Nc1c(O)[nH]c2ccccc12", "viability": "93.8% (inactive)"},
      {"smiles": "Cc1ccc(N(CC(=O)N/N=C/c2ccco2)S(=O)(=O)c2ccccc2)cc1", "viability": "80.2% (inactive)"},
      {"smiles": "C=CCn1c(C)cc(C(=O)CSc2nc(N)cc(N)n2)c1C", "viability": "82.7% (inactive)"},
      {"smiles": "O=C(O)CC(NC(=S)NCc1ccccc1)C(=O)O", "note": "(stereo not drawn)", "viability": "86.3% (inactive)"},
      {"smiles": "COc1c(/C=N/Nc2nc(N3CCCCC3)nc(N3CCCCC3)n2)cccc1[N+](=O)[O-]", "viability": "90.2% (inactive)"},
      {"smiles": "CCCCN(C(=O)NC(=O)Nc1nc2ccc(OC)cc2s1)S(C)(=O)=O", "viability": "83.8% (inactive)"},
      {"smiles": "CCOc1ccc(Nc2nc(NCCN3CCOCC3)nc(OC)n2)cc1", "viability": "81.4% (inactive)"},
      {"smiles": "CCOc1ccc(NC(=O)CCC(=O)n2nc(C)cc2C)cc1", "viability": "95.3% (inactive)"},
      {"smiles": "CNc1nc(Sc2ccccc2)cc(C(F)(F)F)n1", "viability": "80.4% (inactive)"},
      {"smiles": "Cc1ccc(/C(O)=C2\\C(=O)C(=O)N(CC(C)O)C2c2cccc(F)c2)cc1", "note": "(stereo not drawn)", "viability": "96.5% (inactive)"},
      {"smiles": "CCOC(=O)CCCc1c[nH]c2ccccc12", "viability": "91% (inactive)"},
      {"smiles": "NC(=O)CCc1c[nH]c2ccccc12", "viability": "96.8% (inactive)"}
    ]}
  ]
}
